In one assay the test system is PRKCI. The conditions noted are these: concentration: 1 μM, replicates: in singlicate, n = 1.
For the next assay, the system named is PRKCQ. The conditions noted are these: concentration: 1 μM, replicates: in singlicate, n = 1.
In the next assay the test system is PRKD1. The conditions noted are these: concentration: 1 μM, replicates: in singlicate, n = 1.
A further assay has as its system PRKD2. The conditions noted are these: concentration: 1 μM, replicates: in singlicate, n = 1.
The test system of another assay is PRKD3. The conditions noted are these: concentration: 1 μM, replicates: in singlicate; n = 1.
Another assay concerns PRKG1. As to conditions: concentration: 1 μM, replicates: in singlicate, n = 1.
For a further assay, the system named is PRKG2. As to conditions: concentration: 1 μM, replicates: in singlicate, n = 1.
Another assay deals with T1, PRKR.
T1 construct: gene EIF2AK2
The conditions noted are these: concentration: 1 μM, replicates: in singlicate, n = 1.

In a further assay the test system is PRKX. The conditions noted are these: concentration: 1 μM, replicates: in singlicate, n = 1.
The subject of the next assay is PRP4. As to conditions: concentration: 1 μM, replicates: in singlicate, n = 1.
Another assay concerns T2, PYK2.
T2 construct: gene PTK2B
As to conditions: concentration: 1 μM, replicates: in singlicate, n = 1.

The next assay deals with QSK. As to conditions: concentration: 1 μM, replicates: in singlicate, n = 1.
For the next assay, the system named is RAF1. The conditions noted are these: concentration: 1 μM, replicates: in singlicate, n = 1.
The subject of another assay is RET. The conditions noted are these: concentration: 1 μM, replicates: in singlicate; n = 1.
For a further assay, the system named is RIOK1. As to conditions: concentration: 1 μM, replicates: in singlicate, n = 1.
Another assay deals with RIOK2. The conditions noted are these: concentration: 1 μM, replicates: in singlicate; n = 1.
In the next assay the test system is RIOK3. The conditions noted are these: concentration: 1 μM, replicates: in singlicate; n = 1.
A further assay relates to RIPK1. The conditions noted are these: concentration: 1 μM, replicates: in singlicate, n = 1.
The test system of the next assay is RIPK2. As to conditions: concentration: 1 μM, replicates: in singlicate, n = 1.
Another assay relates to RIPK4. The conditions noted are these: concentration: 1 μM, replicates: in singlicate, n = 1.

SMILES strings stand for the structures. Where “and” joins values, the source holds several entries; their conditions need not be identical. Equal values may be shown once. Read-outs that look alike come from different tables or passages of the source.

From article PMC5540273 (PLoS ONE, 2017) come the findings set out here.
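Further: KINOMEscan kinase panel screen.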

`N#Cc1c(N2CCOCC2)sc(-c2ccn[nH]2)c1-c1ccc(Cl)cc1`: the “%Inh” value came to 1% in the assay on PRKCI; 11% in the assay on PRKCQ; 0% in the assay on PRKD1; 0% in the assay with PRKD2; 16% with PRKD3; 0% in the assay with PRKG1. Besides, the “%Inh” value with PRKG2 came out at 8%; with PRKR it was 0%; in the assay on PRKX it was 12%; in the assay on PRP4, 56%; with PYK2, 0%; with QSK, 0%. Besides, the “%Inh” value in the assay on RAF1 was 11%; in the assay on RET, 0%; with RIOK1, 0%; in the assay on RIOK2 it was 0%; in the assay with RIOK3 it was 0%; with RIPK1 it was 6%. The “%Inh” value is recorded as 0% in the assay with RIPK2 and 35% in the assay on RIPK4.
Consider `CSc1ccc(-c2cc3ncnc(SCC(=O)O)c3s2)cc1`, for which the “%Inh” value worked out at 0% in the assay with PRKCI; 0% in the assay on PRKCQ; 18% with PRKD1; 0% in the assay on PRKD2; 9% in the assay with PRKD3; 0% with PRKG1. Moreover, the “%Inh” value in the assay on PRKG2 turned out to be 0%; in the assay on PRKR, 0%; in the assay on PRKX, 0%; in the assay on PRP4, 0%; in the assay on PYK2 it was 13%; in the assay with QSK, 0%. Moreover, the “%Inh” value in the assay with RAF1 came to 0%; in the assay on RET, 8%; in the assay on RIOK1 it was 0%; with RIOK2 it was 0%; in the assay with RIOK3 it was 0%; in the assay on RIPK1, 0%. In addition, the “%Inh” value in the assay with RIPK2 and in the assay with RIPK4 was 0% throughout.
On to `Fc1ccc(-c2nn3c(OCC(F)(F)F)cccc3c2-c2ccncc2)cc1` [GW514784], for which the “%Inh” value in the assay on PRKCI is recorded as 25%; in the assay on PRKCQ it was 12%; in the assay with PRKD1 it was 27%; in the assay on PRKD2, 7%; with PRKD3, 0%; in the assay on PRKG1 it was 14%. Moreover, the “%Inh” value turned out to be 7% in the assay with PRKG2; 0% in the assay with PRKR; 3% in the assay on PRKX; 34% in the assay with PRP4; 1% with PYK2; 0% with QSK. The “%Inh” value with RAF1 is on record as 8%; with RET, 0%; with RIOK1 it was 39%; in the assay with RIOK2 it was 0%; in the assay on RIOK3 it was 5%; in the assay on RIPK1, 0%. The results for the “%Inh” value in the assay with RIPK2 and in the assay on RIPK4 were 43% and 0%, respectively.
Take `O=C(NOCC1CC1)c1ccc(F)c(F)c1Nc1ccc(I)cc1Cl`: the “%Inh” value worked out at 0% with PRKCI; 0% with PRKCQ; 8% in the assay with PRKD1; 0% in the assay on PRKD2; 0% in the assay on PRKD3; 0% in the assay with PRKG1. Further, the “%Inh” value in the assay on PRKG2, with PRKR, in the assay with PRKX, in the assay on PRP4, in the assay on PYK2 and in the assay on QSK was 0% in each case. Further, the “%Inh” value in the assay on RAF1 turned out to be 0%; in the assay on RET, 17%; in the assay on RIOK1, 7%; in the assay on RIOK2, 0%; in the assay on RIOK3 it was 0%; with RIPK1, 0%. For the same molecule, the “%Inh” value is recorded as 0% with RIPK2 and 100% with RIPK4.
For `CCc1nc(-c2cccc(C)c2)c(-c2ccnc(NCc3ccccc3)c2)s1`, the “%Inh” value with PRKCI is 0%; in the assay with PRKCQ, 31%; in the assay with PRKD1, 0%; in the assay on PRKD2, 13%; in the assay with PRKD3 it was 0%; in the assay on PRKG1, 0%. For the same molecule, the “%Inh” value with PRKG2 is 0%; in the assay on PRKR it was 0%; in the assay with PRKX, 0%; in the assay on PRP4, 6%; in the assay with PYK2, 9%; with QSK it was 0%. The “%Inh” value is recorded as 24% in the assay on RAF1; 4% in the assay with RET; 10% in the assay on RIOK1; 0% in the assay on RIOK2; 22% in the assay on RIOK3; 0% in the assay with RIPK1. Besides, the “%Inh” value in the assay on RIPK2 stood at 26%; with RIPK4 it was 0%.
Turning to `O=c1cc(N2CCOCC2)nc2n(Cc3cccc(F)c3)ccn12` [GSK2297430], the “%Inh” value with PRKCI is recorded as 0%; in the assay on PRKCQ, 11%; with PRKD1, 6%; in the assay on PRKD2, 0%; in the assay on PRKD3, 0%; with PRKG1, 10%. Further, the “%Inh” value stood at 0% in the assay with PRKG2; 0% in the assay with PRKR; 2% in the assay on PRKX; 0% with PRP4; 22% in the assay with PYK2; 0% in the assay on QSK. In addition, the “%Inh” value stood at 0% in the assay on RAF1; 31% in the assay on RET; 35% in the assay with RIOK1; 11% with RIOK2; 35% with RIOK3; 0% in the assay on RIPK1. For the same molecule, the “%Inh” value with RIPK2 and with RIPK4 was 0% in each case.
Consider `O=C(NCCNc1ccnc(Nc2ccc(F)cc2)n1)Nc1ccccc1F` [GSK1379880], for which the “%Inh” value turned out to be 25% in the assay on PRKCI; 0% in the assay on PRKCQ; 0% with PRKD1; 0% in the assay with PRKD2; 0% in the assay on PRKD3; 0% in the assay on PRKG1. Besides, the “%Inh” value in the assay with PRKG2 stood at 0%; with PRKR it was 0%; with PRKX it was 9%; with PRP4, 21%; in the assay with PYK2 it was 16%; in the assay on QSK it was 0%. In addition, the “%Inh” value is reported as 22% in the assay on RAF1; 5% with RET; 17% in the assay with RIOK1; 5% in the assay with RIOK2; 0% in the assay with RIOK3; 0% with RIPK1. Besides, the “%Inh” value is on record as 1% with RIPK2 and 11% with RIPK4.
As for `Cc1nnc(-c2ccc3ncc(-c4ccc(S(C)=O)cc4)n3c2)o1` (centres unmarked), the “%Inh” value in the assay with PRKCI is given as 0%; in the assay on PRKCQ it was 0%; in the assay on PRKD1 it was 0%; in the assay on PRKD2, 13%; in the assay with PRKD3, 0%; with PRKG1, 0%. The “%Inh” value in the assay with PRKG2 is reported as 0%; with PRKR, 0%; in the assay with PRKX it was 19%; with PRP4, 2%; in the assay with PYK2 it was 0%; with QSK, 0%. Besides, the “%Inh” value with RAF1 amounted to 49%; with RET, 9%; with RIOK1, 0%; with RIOK2, 0%; in the assay on RIOK3, 0%; in the assay on RIPK1, 0%. Further, the “%Inh” value with RIPK2 was found to be 21%; in the assay with RIPK4, 24%.
Consider `O=C(Nc1n[nH]c2cc(-c3cccc(F)c3)ccc12)C1CC1` [SB-735464], for which the “%Inh” value is listed as 0% with PRKCI; 5% in the assay on PRKCQ; 0% in the assay with PRKD1; 0% with PRKD2; 1% in the assay with PRKD3; 16% in the assay with PRKG1. For the same molecule, the “%Inh” value stood at 0% with PRKG2; 0% in the assay with PRKR; 0% in the assay with PRKX; 7% in the assay on PRP4; 0% in the assay on PYK2; 28% with QSK. Moreover, the “%Inh” value was 15% with RAF1; 0% in the assay on RET; 66% in the assay with RIOK1; 40% in the assay on RIOK2; 0% with RIOK3; 38% with RIPK1. For the same molecule, the “%Inh” value in the assay on RIPK2 is 0%; in the assay with RIPK4, 18%.
Regarding `CC(C)(CN)c1nc(-c2ccc(Cl)c(O)c2)c(-c2ccncc2)[nH]1.O=C(O)C(F)(F)F` [SB-477794], the “%Inh” value with PRKCI (1 µM) was 97.5% and 97.8%; in the assay with PRKCQ (1 µM), 75% and 76%; in the assay on PRKD1 (1 µM), 92.4% and 93.9%; in the assay on PRKD2 (1 µM) it was 89% and 91.8%; with PRKD3, 100%; in the assay on PRKG1 (1 µM), 0% and 20%. In addition, the “%Inh” value with PRKG2 (1 µM) is 0% and 10%; with PRKR (1 µM), 0% and 12%; in the assay on PRKX (1 µM), 21% and 22%; in the assay on PRP4 (1 µM), 69% and 33%; in the assay with PYK2 (1 µM), 0% and 17%; with QSK (1 µM) it was 91.5% and 86%. Further, the “%Inh” value was 98.5% and 95.1% in the assay on RAF1 (1 µM); 99.9% in the assay with RET; 0% and 1% in the assay with RIOK1 (1 µM); 0% with RIOK2; 0% in the assay with RIOK3; 2% and 0% with RIPK1 (1 µM). Also, the “%Inh” value in the assay on RIPK2 (1 µM) was 92.7% and 90%; in the assay with RIPK4 (1 µM) it was 36% and 5%.
